From PubChem
Compounds with a hit are over-represented: about 1.2% of the library has one in this group of screens.
NPSR antag: qHTS Assay for Antagonists of the Neuropeptide S Receptor: cAMP Signal Transduction; Q6W5P4; CHO-NPSR cells, cAMP TR-FRET, antagonist mode; Potency, µM (series often up to 38.3 µM), inactives show at the top dose activity change, negative = inhibition, usual class: inhibitors; 220,000 tested, 1% active; AID 1461, 2008; note: nearly all actives have a fitted effect of over 50% in size
GALK inhibitor: qHTS Assay for Inhibitors of Human Galactokinase (GALK); P51570; Purified GALK, Kinase-Glo residual ATP luminescence; Potency, µM (doses to about 57.5 µM), for the others: at the top dose activity change, negative = inhibition, usual class: inhibitors; 270,000 tested, 0.007% active; AID 1868, 2009
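GALK at 5 nM final was combined with compound, 35 uM ATP and 100 uM galactose in HEPES pH8.0 with MgCl2 and DTT. The reaction ran one hour at room temperature before luminescent ATP detection.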
TrxR1 substrate: qHTS Assay for Substrates of Mammalian Selenoprotein Thioredoxin Reductase 1 (TrxR1): qHTS. purified TrxR1 substrate turnover, NADPH consumption readout. Potency, µM (top dose mostly 114 µM), for inactives: at the highest dose activity change, negative = substrate turnover. Thioredoxin reductase 1, cytoplasmic (Rattus norvegicus), O89049. 390,000 tested, 0.01% active; note: nearly all actives have a fitted effect of over 50% in size
Target sequence (O89049 whole entry, looked up): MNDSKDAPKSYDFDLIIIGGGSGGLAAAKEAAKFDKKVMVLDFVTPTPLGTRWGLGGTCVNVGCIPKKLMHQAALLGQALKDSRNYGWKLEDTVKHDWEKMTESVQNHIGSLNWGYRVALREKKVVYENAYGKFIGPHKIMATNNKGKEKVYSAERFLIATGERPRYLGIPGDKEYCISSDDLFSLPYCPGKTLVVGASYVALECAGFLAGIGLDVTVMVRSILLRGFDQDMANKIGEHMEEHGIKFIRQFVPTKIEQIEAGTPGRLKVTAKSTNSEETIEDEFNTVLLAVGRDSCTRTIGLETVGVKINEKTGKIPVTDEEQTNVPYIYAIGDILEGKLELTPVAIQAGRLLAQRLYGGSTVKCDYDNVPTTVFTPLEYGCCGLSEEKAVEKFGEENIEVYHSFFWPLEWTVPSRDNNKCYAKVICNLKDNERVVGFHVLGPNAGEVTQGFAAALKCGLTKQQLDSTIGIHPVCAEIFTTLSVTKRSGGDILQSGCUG
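Rat TrxR1, dispensed at 90 nM, was prereduced with 400 uM NADPH (final) for 5 min at ~22 deg C, then incubated with compound 15 min before 400 uM selenite. A first-read NADPH fluorescence drop versus no-compound background flagged substrates.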
rTrxR1 inhibitor: qHTS Assay for Inhibitors of Mammalian Selenoprotein Thioredoxin Reductase 1 (TrxR1): qHTS. AID 588453, 2011. recombinant rTrxR1, NADPH fluorescence consumption, selenite substrate. 390,000 tested, 1% active. Thioredoxin reductase 1, cytoplasmic (Rattus norvegicus), O89049. Potency, µM (titrated, usually from 114 µM), for the others: at the highest dose activity change, negative = inhibition, usual class: inhibitors; note: nearly all actives have a fitted effect of over 65% in size
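Rat TrxR1 (90 nM in the dispensed reagent) was pre-reduced with 400 uM NADPH for 5 min at room temperature, then incubated with compound for 15 min. After 400 uM selenite was added, NADPH fluorescence (Ex 340/Em 450 nm) was followed for 8 min.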
Active calls of the source: *; u = inconclusive; x = not tested or not shown; [ ] = remark or other dose. Calls come from the whole dose curve; as a rule, active = well fitted curve in the direction sought with a large enough effect; inconclusive = small, poorly fitted or top-dose-only effect, or another doubt; inactive = no such curve, though single readings can be large; an effect the other way counts as inactive or inconclusive. % is set by controls: 0 for no effect and ±100 for the full control effect; potency is the fitted concentration of half-maximal effect.

SMILES | NPSR antag | GALK inhibitor | TrxR1 substrate | rTrxR1 inhibitor
C[n+]1ccc(/C=C/c2ccc([N+](C)(C)C)cc2)c2ccccc21 | x | x | -11.9% | -33.0%
CN(C)C1CCC(CC2CCc3ccccc32)CC1 (stereo unspecified) | x | x | 9.0% | 11.5%
Cc1ccc(NC(=S)Nc2cccc3cnccc23)c(C)c1 | 3.7% | 3.7% | 3.7%[57.1 µM] | 2.3%[57.1 µM]
Cc1ccc2c(c1)C(c1ccccc1)N(C(=O)COc1ccc(Cl)cc1Cl)CC(=O)N2 (stereo unspecified) | x | x | 1.0% | 16.0%
COCCCNC(=O)CS(=O)Cc1nc(-c2ccccc2C)oc1C (stereo unspecified) | -6.6%[46.1 µM] | 2.2% | -1.2%[57.1 µM] | u
CCOC(=O)Cc1csc(NC(=O)/C=C/c2ccc(OC)cc2)n1 | 1.6% | -0.4% | -12.6% | 5.8%
O=C(O)/C=C/C(=O)NNC(=O)c1cc(-c2ccccc2)n[nH]1 | 19.6% | -2.8% | 10.3% | 6.31µM*
CCOc1cc(/C=C2\CN(C)C/C(=C\c3ccc(O)c(OCC)c3)C2=O)ccc1O | x | -8.4% | -15.9% | 56.2µM*
CCOC(=O)/C=C/C(=O)Nc1cccc([N+](=O)[O-])c1 | u | 0.6% | -13.3% | 3.98µM*
Cc1cccc(N(C)C(=O)c2cnn(-c3ccccc3)c2C)c1 | x | -5.6% | 3.6% | 39.2%
O=C1CSC(=S)N1/N=C/C=C/c1ccccc1 | -3.5% | x | -7.2% | 28.2µM*
CCSc1nc(-c2ccccc2)c(C#N)c(=O)[nH]1 | 17.9%[46.1 µM] | 0.2% | 9.7% | 14.4%
Cc1cc2nc(N(Cc3cccnc3)C(=O)c3ccc(Cl)s3)sc2cc1C | x | x | -0.2%[57.1 µM] | 5.8%[57.1 µM]
CC1(C)Cc2nc3oc4c(=S)nc[nH]c4c3cc2CO1 | u | 2.6% | -7.7% | 11.2µM*
Oc1c(Br)cc(Br)c2cccnc12 | x | x | 8.7% | 6.5%
C#CCOCCOCCOCCNc1nc(N2CCN(C(=O)[C@H]([C@@H](C)CC)n3cc([C@@H](N)CC(C)C)nn3)CC2)nc(N2CCN(C(=O)[C@H](CCCCN)n3cc([C@@H](N)C(C)CC)nn3)CC2)n1 (stereo partly specified) | -28.5% | -1.4% | 10.7%[57.1 µM] | 3.0%[57.1 µM]
C[N+]1(CC(=O)c2cccc([N+](=O)[O-])c2)CCOCC1 | x | x | 7.4% | 18.7%
Cc1cccc(NC(=O)CN2C(=O)CCn3nc(-c4cccn4C)cc32)c1C | x | x | 3.7%[57.1 µM] | 10.7%[57.1 µM]
COc1cc(C=c2c3ccccc3n3c2cc(-c2ccccc2)[n+]3C)cc(OC)c1OC | x | x | -10.4% | 50.1µM*
COc1ccc2c(c1O)C(=O)c1ccccc1C2=O | -21.1% | 0.7% | x | x
CCCCN(CCCC)c1nc2ccccc2nc1C(C#N)C(=O)NCCCOC (stereo unspecified) | -15.8%[46.1 µM] | 3.8% | 3.5% | 39.8µM*
CCN1CCOC(=O)C1CC(=O)Nc1cc(Cl)ccc1C (stereo unspecified) | x | x | 3.6% | 11.2µM*
CC1(C)CC(=O)C(N=Nc2ccc(-c3ccccc3)cc2)=C(O)C1 | 2.3% | -2.4% | -9.0% | -1.4%
COc1ccc(C(=O)/C=C/C(=O)N(CC(=O)NC2CCCCC2)Cc2ccccc2OC)c(O)c1 | u | -1.9% | 8.0%[57.1 µM] | u
Oc1c(CN2CCN(c3ccccc3)CC2)cc(Br)c2cccnc12 | 7.94µM* | -2.1% | 1.3% | 11.9%
SMILES | NPSR antag | GALK inhibitor | TrxR1 substrate | rTrxR1 inhibitor
Cc1ccc(Cl)cc1NC(=O)c1cc2c(=O)n3cccc(C)c3nc2n1C | x | x | -2.9% | -4.3%
CC1(C)CC(=O)C=C(NC2=CC3OC(c4ccccc4)OCC3OC2=O)C1 (stereo unspecified) | 2.51µM* | x | -6.6% | 15.8µM*
C#CCOCCOCCOCCNc1nc(N2CCN(C(=O)[C@H](CCCCN)n3cc(C(N)[C@H](C)CC)nn3)CC2)nc(N2CCN(C(=O)[C@H](CCC(=O)O)n3cc(C(N)[C@H](C)CC)nn3)CC2)n1 (stereo partly specified) | -19.8% | 0.9% | 1.9% | 56.2µM*
O=C1C(Cl)=C(Nc2ccc3cn[nH]c3c2)C(=O)c2ccccc21 | 6.31µM* | 4.0% | u | u
COc1ccc(CN(C(=O)/C=C/c2ccco2)C2CCS(=O)(=O)C2)cc1OC (stereo unspecified) | x | -3.2% | -12.4% | 15.8µM*
O=[N+]([O-])c1ccc(Nc2c3ccccc3nc3ccccc23)cc1 | 6.31µM* | -3.2% | -11.4%[57.1 µM] | 8.5%[57.1 µM]
O=C(C[N+]12CN3CN(CN(C3)C1)C2)c1ccc(Br)cc1 | x | x | 0.9% | -20.6%
Cc1cc(S(=O)(=O)NCC(c2ccco2)S(=O)(=O)c2cccs2)ccc1F (stereo unspecified) | x | x | -1.6%[57.1 µM] | 0.355µM*
Cn1ccnc1C(=O)c1cccc(Br)c1 | x | 0.7% | -1.7% | 14.5%
COc1ccccc1S(=O)Cc1ccc(C(=O)NCCc2ccc(Cl)cc2)o1 (stereo unspecified) | -8.5%[46.1 µM] | 1.6% | 1.8% | 17.8µM*
COc1ccc(CNC(=O)CCS(=O)(=O)c2cccc3nonc23)cc1 | -2.3%[46.1 µM] | 0.2% | 12.0%[57.1 µM] | 11.2µM*
Cc1cccc(NC(=O)CSc2nnc(-c3ccco3)c(-c3ccco3)n2)c1C | -17.2%[46.1 µM] | 2.7% | -6.3% | 2.82µM*
Cc1ccccc1Cn1c(=O)n(CCCCC(=O)NCc2ccc3c(c2)OCO3)c(=O)c2ccccc21 | x | x | 5.6% | 17.9%
CCCCCSc1nc2sc3c(c2c(=O)n1-c1ccc(OC)cc1)CCN(C(C)=O)C3 | x | x | -12.4% | -9.2%
O=C(c1ccc(F)cc1)N1CCN(c2ccc([N+](=O)[O-])cc2-n2cccc2)CC1 | 10µM* | x | 3.5%[57.1 µM] | 11.1%[57.1 µM]
Cc1ccc(CN(C)C(=O)C2CCC(=O)N(CC3CCCCC3)C2)o1 (stereo unspecified) | x | -0.4% | 6.1% | 39.8µM*
c1coc(-c2nc3ccccc3nc2-c2ccco2)c1 | -13.6%[46.1 µM] | 3.8% | 24.5% | u
Cc1ccc2oc(-c3cccc(NC(=S)NC(=O)c4cccs4)c3)nc2c1 | -24.9% | 1.5% | -7.1% | -12.5%
CCCc1cnc2c(c1SCc1ccc(C(F)(F)F)cc1)c(=O)n(C)c(=O)n2C | x | x | -1.0%[57.1 µM] | 18.2%[57.1 µM]
COc1ccc(C2(C(=O)c3ccccc3)C(=O)c3ccccc3C2=O)cc1 | -25.8% | 3.5% | 3.0% | 2.24µM*
O=C(OC[C@H]1O[C@@H](OC(=O)c2cc(O)c(O)c(OC(=O)c3cc(O)c(O)c(O)c3)c2)[C@H](OC(=O)c2cc(O)c(O)c(OC(=O)c3cc(O)c(O)c(O)c3)c2)[C@@H](OC(=O)c2cc(O)c(O)c(OC(=O)c3cc(O)c(O)c(O)c3)c2)[C@@H]1OC(=O)c1cc(O)c(O)c(OC(=O)c2cc(O)c(O)c(O)c2)c1)c1cc(O)c(O)c(OC(=O)c2cc(O)c(O)c(O)c2)c1 | x | x | -5.4% | u
CCOC(=O)N1CCN(/[N+]([O-])=N/OCOC)CC1 | x | x | 4.4% | 15.5%
O=C1C2C3C=CC(C3)C2C(=O)N1CCCCCCN1C(=O)C2C3C=CC(C3)C2C1=O (stereo unspecified) | -33.2% | 0.1% | -13.7%[57.1 µM] | 21.3%[57.1 µM]
CCN1CCOC(=O)C1CC(=O)Nc1ccc(C)c(Cl)c1 (stereo unspecified) | x | x | 7.1%[11.4 µM] | u
CCOC(=O)c1sc2nc(-c3ccco3)c3c(c2c1N)CC(C)(C)OC3 | 10µM* | 0.7% | -6.5% | 7.94µM*
CNc1c(Br)cc(C(O)C2=CCc3ccccc32)cc1Br (stereo unspecified) | x | x | 9.8%[0.0914 µM] | 28.9%
Cn1nnnc1Sc1ncnc2scc(-c3ccc(-c4ccccc4)cc3)c12 | x | x | 3.0%[57.1 µM] | 22.3%
COC(=O)N1C(=O)[C@](c2ccsc2)(C(C)C)N1C(=O)OC | x | x | 4.6% | 25.1µM*
